Measured values published in PubChem BioAssay (Tox21).
Several values for one entry are separate records, joined by “and”; a condition that tells them apart may be missing. Equal values may be shown once. Inconclusive results are not listed. More than one record can exist for a structure, and the calls need not agree. Activity calls are given as the source filed them. Unless noted, calls follow the shape of the full dose curve. Starred links: 1 amine or outer side, 2 acyl side, 3 side chain; linkers in the order of their positions; H or OH if unused. Positions of bridges follow the written chain, without caps; N, C: chain ends. Non-standard residues stand in square brackets, D forms with d. Residues, ends and D or L forms follow the SMILES beside them. Chains are numbered I, II in the order given. Actinocin(9to1) = Cc1c2oc3c(C)ccc(C(=O)[*:1])c3nc-2c(C(=O)[*:2])c(N)c1=O; NMeV = CN[C@H](C(=O)O)C(C)C; Sar = CNCC(=O)O

Experiments:
[1] = qHTS assay to identify small molecule antagonists of the sonic hedgehog signaling (Shh) pathway (AID 1259369); also: nearly all actives have a fitted effect of over 45% in size; also: potency is read from the fitted curve at half-maximal effect
Outline: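 Gli1 transcriptional reporter (firefly Luc) in NIH/3T3 background, conditioned-medium activated. 24hr exposure, luminescence endpoint.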

[2] = target: Estrogen receptor beta (Homo sapiens) (UniProt Q92731); experiment: qHTS assay to identify small molecule agonists of the estrogen receptor beta (ER-beta) signaling pathway (AID 1259377; active = well fitted activation curve with a large enough effect in the signal ratio in the repeat runs, not every such curve was filed as active; the % refers to the signal ratio)
Estrogen receptor beta (Homo sapiens), sequence (Q92731 whole entry, looked up): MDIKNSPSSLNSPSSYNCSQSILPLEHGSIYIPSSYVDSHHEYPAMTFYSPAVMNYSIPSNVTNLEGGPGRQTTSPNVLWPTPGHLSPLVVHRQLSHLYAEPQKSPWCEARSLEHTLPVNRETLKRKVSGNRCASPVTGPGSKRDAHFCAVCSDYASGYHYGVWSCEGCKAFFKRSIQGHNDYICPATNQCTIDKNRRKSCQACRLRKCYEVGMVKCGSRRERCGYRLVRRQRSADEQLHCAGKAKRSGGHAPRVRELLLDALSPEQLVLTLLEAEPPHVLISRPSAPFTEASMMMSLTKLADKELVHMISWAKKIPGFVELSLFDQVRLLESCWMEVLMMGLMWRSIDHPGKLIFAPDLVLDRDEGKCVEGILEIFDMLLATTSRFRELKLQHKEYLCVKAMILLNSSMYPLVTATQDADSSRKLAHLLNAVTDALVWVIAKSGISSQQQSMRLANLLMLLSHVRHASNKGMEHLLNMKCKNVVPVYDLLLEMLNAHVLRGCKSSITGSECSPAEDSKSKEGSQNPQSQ
Outline: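 HEK293T ER-beta-UAS-bla; 2% charcoal-stripped FBS; cells pre-incubated 6 hr, compound 16 hr, 37C/5% CO2; LiveBLAzer B/G FRET substrate 2 h RT; fluorescence intensity read.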

[3] = target: Estrogen receptor beta (Homo sapiens) (UniProt Q92731); experiment: qHTS assay to identify small molecule antagonists of the estrogen receptor beta (ER-beta) signaling pathway (AID 1259378; active = well fitted inhibition curve with a large enough effect in the signal ratio in the repeat runs, not every such curve was filed as active; the % refers to the signal ratio; also: potency is read from the fitted curve at half-maximal effect)
Outline: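 ER-beta-UAS-bla HEK293T cells in 2% charcoal-stripped FBS medium treated with compound plus 1nM final 17-beta-estradiol for 16 hr at 37C. Beta-lactamase reporter read by FRET substrate fluorescence after 2 hours at room temperature.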

[4] = qHTS assay to identify small molecule agonists of the androgen receptor (AR) signaling pathway in the presence of an antagonist - cell viability counter screen (AID 1259379; active = well fitted curve in the direction sought with a large enough effect in the repeat runs; an effect the other way counts as inactive or inconclusive; also: nearly all actives have a fitted effect of over 25% in size; also: potency is read from the fitted curve at half-maximal effect)
Outline: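 Counter screen for cell viability run in parallel with the AR agonist-mode luciferase assay. MDA-kb2 cells were co-treated with nilutamide (3.0uM final) and compounds, then incubated 16 hr at 37C, and CellTiter-Fluor fluorescence was measured.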

[5] = qHTS assay to identify small molecule agonists of the estrogen receptor beta (ER-beta) signaling pathway - cell viability counter screen (AID 1259380; active = well fitted curve in the direction sought with a large enough effect in the repeat runs; an effect the other way counts as inactive or inconclusive; also: nearly all actives have a fitted effect of over 30% in size; also: potency is read from the fitted curve at half-maximal effect)
Outline: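 In this qHTS counter screen, HEK293T cells carrying an ER-beta/UAS beta-lactamase reporter, grown in 2% charcoal-stripped FBS, received compound for 16 hr; ATP-based CellTiter-Glo luminescence was then read after 30 min at room temperature.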

[6] = qHTS assay to identify small molecule antagonists of the estrogen receptor beta (ER-beta) signaling pathway - cell viability counter screen (AID 1259382; active = well fitted curve in the direction sought with a large enough effect in the repeat runs; an effect the other way counts as inactive or inconclusive; also: nearly all actives have a fitted effect of over 55% in size; also: potency is read from the fitted curve at half-maximal effect)
Outline: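 HEK293T ER-beta-UAS-bla, 2% charcoal-stripped FBS; compounds + 1nM E2 16 hr 37C; CellTiter-Glo luminescence, 30 min RT.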

[7] = target: Estrogen receptor (Homo sapiens) (UniProt P03372); experiment: qHTS assay to identify small molecule agonists of the estrogen receptor alpha (ER-alpha) signaling pathway in the presence of an antagonist (AID 1259383); also: top concentration of the series differs between compounds; nearly all actives have a fitted effect of over 15% in size
Estrogen receptor (Homo sapiens), sequence (P03372 whole entry, looked up): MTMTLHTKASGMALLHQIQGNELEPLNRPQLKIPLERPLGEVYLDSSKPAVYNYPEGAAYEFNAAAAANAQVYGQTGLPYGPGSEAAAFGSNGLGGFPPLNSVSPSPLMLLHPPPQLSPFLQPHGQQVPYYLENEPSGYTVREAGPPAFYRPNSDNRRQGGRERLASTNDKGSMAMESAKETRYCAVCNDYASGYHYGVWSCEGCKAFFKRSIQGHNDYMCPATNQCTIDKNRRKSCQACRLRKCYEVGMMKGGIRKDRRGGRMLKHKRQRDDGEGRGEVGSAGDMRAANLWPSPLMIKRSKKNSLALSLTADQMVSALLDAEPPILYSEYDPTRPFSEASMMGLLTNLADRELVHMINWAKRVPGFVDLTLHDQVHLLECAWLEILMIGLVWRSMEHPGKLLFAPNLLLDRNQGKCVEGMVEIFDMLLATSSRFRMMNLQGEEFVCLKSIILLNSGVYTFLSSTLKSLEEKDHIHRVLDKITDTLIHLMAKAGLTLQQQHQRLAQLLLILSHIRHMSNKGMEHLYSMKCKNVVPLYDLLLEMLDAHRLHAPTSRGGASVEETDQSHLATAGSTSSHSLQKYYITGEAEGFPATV
Outline: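 ER-alpha agonism measured under antagonist challenge: 10.0nM ICI-182,780 (final) plus compound, 15 concentrations, 22hr, VM7Luc4E2 ERE-luciferase cells. Read by luminescence.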

[8] = qHTS assay to identify small molecule agonists or antagonists of the thyroid stimulating hormone receptor (TSHR) signaling pathway - wild type cell line counter screen (AID 1259384)
Outline: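 Wild-type Hek293 cells, 800/well, 18 h at 37C, then compound with Ro20-1724 for 30 min RT. cAMP by HTRF (cAMP-d2/anti-cAMP cryptate), 1 h RT, fluorescence read. 15 concentrations, triplicates.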

[9] = target: Thyrotropin receptor (Homo sapiens) (UniProt P16473); experiment: qHTS assay to identify small molecule antagonists of the thyroid stimulating hormone receptor (TSHR) signaling pathway (AID 1259385); also: nearly all actives have a fitted effect of over 20% in size; also: potency is read from the fitted curve at half-maximal effect
Thyrotropin receptor (Homo sapiens), sequence (P16473 whole entry, looked up): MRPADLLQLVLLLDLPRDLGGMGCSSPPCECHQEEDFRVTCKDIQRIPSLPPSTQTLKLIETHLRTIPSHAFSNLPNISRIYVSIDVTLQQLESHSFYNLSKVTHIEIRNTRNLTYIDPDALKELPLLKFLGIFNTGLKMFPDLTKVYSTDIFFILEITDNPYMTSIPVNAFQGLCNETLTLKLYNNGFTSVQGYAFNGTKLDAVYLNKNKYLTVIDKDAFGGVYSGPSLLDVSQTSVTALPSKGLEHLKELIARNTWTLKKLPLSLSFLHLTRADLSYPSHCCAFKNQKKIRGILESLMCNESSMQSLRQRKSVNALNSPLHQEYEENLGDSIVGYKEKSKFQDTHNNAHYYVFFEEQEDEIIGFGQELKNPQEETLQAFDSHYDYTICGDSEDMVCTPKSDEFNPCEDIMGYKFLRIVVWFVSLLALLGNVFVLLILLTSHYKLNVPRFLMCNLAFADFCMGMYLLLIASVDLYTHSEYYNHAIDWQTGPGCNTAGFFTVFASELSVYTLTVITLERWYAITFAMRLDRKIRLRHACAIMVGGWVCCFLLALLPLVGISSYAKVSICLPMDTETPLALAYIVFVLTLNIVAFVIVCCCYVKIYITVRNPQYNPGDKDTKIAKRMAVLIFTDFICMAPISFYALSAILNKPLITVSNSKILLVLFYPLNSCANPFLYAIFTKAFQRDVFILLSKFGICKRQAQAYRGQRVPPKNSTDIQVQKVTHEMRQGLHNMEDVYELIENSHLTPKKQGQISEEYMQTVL
Outline: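 TSHR-HEK293 cells (800/well) plated 18 h, then compounds with Ro20-1724 and TSH at 1.5 ng/mL final, 30 min at room temperature. cAMP quantified by HTRF (cAMP-d2/anti-cAMP-cryptate, 1 h); 15 concentrations in triplicate.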

[10] = target: Androgen receptor (Homo sapiens) (UniProt P10275); experiment: qHTS assay to identify small molecule agonists of the androgen receptor (AR) signaling pathway in the presence of an antagonist (AID 1259381); also: nearly all actives have a fitted effect of over 15% in size
Androgen receptor (Homo sapiens), sequence (P10275 whole entry, looked up): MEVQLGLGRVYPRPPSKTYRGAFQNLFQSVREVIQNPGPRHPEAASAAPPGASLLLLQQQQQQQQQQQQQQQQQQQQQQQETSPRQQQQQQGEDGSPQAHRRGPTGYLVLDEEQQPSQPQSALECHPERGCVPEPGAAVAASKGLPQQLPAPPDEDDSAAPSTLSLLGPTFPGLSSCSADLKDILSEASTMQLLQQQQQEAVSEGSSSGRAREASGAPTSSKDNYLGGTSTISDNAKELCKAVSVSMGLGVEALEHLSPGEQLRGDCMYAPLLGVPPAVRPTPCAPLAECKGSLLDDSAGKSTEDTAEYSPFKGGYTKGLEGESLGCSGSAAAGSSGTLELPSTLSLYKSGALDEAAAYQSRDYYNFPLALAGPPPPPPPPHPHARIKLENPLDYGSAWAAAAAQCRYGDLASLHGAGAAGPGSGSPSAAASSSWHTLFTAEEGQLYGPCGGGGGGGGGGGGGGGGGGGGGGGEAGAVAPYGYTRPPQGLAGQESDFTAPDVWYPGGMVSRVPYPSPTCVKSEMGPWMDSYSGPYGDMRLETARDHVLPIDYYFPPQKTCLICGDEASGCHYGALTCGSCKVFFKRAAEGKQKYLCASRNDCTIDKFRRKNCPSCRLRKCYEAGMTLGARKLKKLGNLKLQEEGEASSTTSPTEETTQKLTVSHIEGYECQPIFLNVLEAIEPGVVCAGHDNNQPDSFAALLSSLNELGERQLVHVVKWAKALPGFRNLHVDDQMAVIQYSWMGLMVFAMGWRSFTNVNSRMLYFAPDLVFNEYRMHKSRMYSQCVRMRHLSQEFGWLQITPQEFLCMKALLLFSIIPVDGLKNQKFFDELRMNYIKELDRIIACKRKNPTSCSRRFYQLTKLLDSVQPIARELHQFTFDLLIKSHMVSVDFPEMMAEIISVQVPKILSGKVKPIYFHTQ
Outline: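 AR antagonist background: nilutamide 3.0uM final. Cell line: MDA-kb2, MMTV-driven luciferase, responsive to both AR and GR. Exposure 16hr, 37C, no CO2; ONE-Glo luminescence.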

Measured: Potency

C1COC(NC(C2CC2)C2CC2)=N1
not listed: [10]
inactive: all other assays above

O=C1NCC2(CCN(CCc3ccccc3)CC2)O1
not listed: [10]
inactive: all other assays above

CC(C(O)c1ccc(O)cc1)N1CCC(Cc2ccccc2)CC1 (stereo unspecified)
not listed: [8] | [9] | [10]
inactive: all other assays above

C=C(C)C1CC=C(C)C(OC(C)=O)C1 (stereo unspecified)
not listed: [10]
inactive: all other assays above

CCC(CO)(CO)COCC(CC)(CO)CO
not listed: [7] | [10]
inactive: all other assays above

CC(C)(C)c1cc(C(C)(C)C)c(O)c(C(C)(C)C)c1
inactive and 48.6 µM (active): [5]
not listed: [10]
inactive: all other assays above

C/C=C/c1ccc(OCC)c(O)c1
not listed: [7] | [10]
inactive: all other assays above

Oc1ccc(Cl)cc1Cc1cc(Cl)ccc1O
active: [1] 15.6 µM and 21.7 µM | [3] 17.5 µM and 19.3 µM and 23.7 µM | [4] 39.3 µM and 27.3 µM and 29.8 µM | [5] 49.4 µM and 48.6 µM and 18.8 µM | [6] 27.8 µM and 27.3 µM
inactive: [2] | [10] | [7] | [8] | [9]

COC(c1ccccc1)(c1ccccc1)[C@H](Oc1nc(C)cc(C)n1)C(=O)O
not listed: [5] | [7] | [10]
inactive: all other assays above

Cc1ccc(S(=O)(=O)Oc2ccc(N=Nc3ccc(-c4ccc(N=Nc5c(O)ccc6cc(S(=O)(=O)O)cc(S(=O)(=O)O)c56)c(C)c4)cc3C)cc2)cc1
active: [4] 24.4 µM and 17.8 µM | [9] 61.4 µM
not listed: [7]
inactive: all other assays above

Cc1c2oc3c(C)ccc(C(=O)N[C@@H]4C(=O)N[C@H](C(C)C)C(=O)N5CCC[C@H]5C(=O)N(C)CC(=O)N(C)[C@@H](C(C)C)C(=O)O[C@@H]4C)c3nc-2c(C(=O)N[C@@H]2C(=O)N[C@H](C(C)C)C(=O)N3CCC[C@H]3C(=O)N(C)CC(=O)N(C)[C@@H](C(C)C)C(=O)O[C@@H]2C)c(N)c1=O (I: T[dV]P[Sar][NMeV] / II: T[dV]P[Sar][NMeV]; ester I:1-I:C, II:1-II:C; linker I:N-II:N via Actinocin(9to1))
active: [1] 0.0021 µM | [3] 26.6 nM | [4] 10.6 µM
not listed: [8] | [9]
inactive: all other assays above

O=C(O[C@@H]1Cc2c(O)cc(O)cc2O[C@@H]1c1cc(O)c(O)c(O)c1)c1cc(O)c(O)c(O)c1
inactive: [2] | [3] | [5] | [6] | [7]
active: [1] 27.4 µM | [4] 54.6 µM

CCCCOCCOC(=O)c1ccccc1C(=O)OCCOCCCC
active: [1] 26.7 µM
not listed: [9] | [10]
inactive: all other assays above

c1cnc2cc3c(cc2n1)C1CNCC3C1
not listed: [8] | [9] | [10]
inactive: all other assays above

Clc1ccc2c(c1)C(N1CCNCC1)=Nc1ccccc1O2
active: [4] 61.1 µM and 29.8 µM | [5] 30.6 µM and 23.7 µM
not listed: [10]
inactive: all other assays above

OCC(CO)N[C@H]1C[C@](O)(CO)[C@@H](O)[C@H](O)[C@H]1O
inactive: all assays above

CC(=O)Nc1ccc(C(=O)CCl)cc1
inactive and 30.6 µM (active): [1]
not listed: [4] | [7]
inactive: all other assays above

C=CC(=O)OCCCCCCOC(=O)C=C
active: [1] 19.6 µM and 19.3 µM | [3] 54500 nM | [5] 24.3 µM
not listed: [4]
inactive: all other assays above

NC(N)=Nc1nc(CSCC/C(N)=N/S(N)(=O)=O)cs1
inactive: [1] | [4] | [5] | [6] | [7]
